The values below come from PMC4336329 (PLoS ONE, 2015).

Out of some 310,000 compounds screened, about 14,000 (4.5%) showed an effect of 50% or more. The effect is printed as a negative number. This excerpt belongs to a sample that is enriched for strong results.
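Further: peak tail current of the secondary pulse compared with the same well before compound.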

Sequence of human ether-à-go-go-related gene (hERG) potassium channel (Q12809 whole entry, looked up): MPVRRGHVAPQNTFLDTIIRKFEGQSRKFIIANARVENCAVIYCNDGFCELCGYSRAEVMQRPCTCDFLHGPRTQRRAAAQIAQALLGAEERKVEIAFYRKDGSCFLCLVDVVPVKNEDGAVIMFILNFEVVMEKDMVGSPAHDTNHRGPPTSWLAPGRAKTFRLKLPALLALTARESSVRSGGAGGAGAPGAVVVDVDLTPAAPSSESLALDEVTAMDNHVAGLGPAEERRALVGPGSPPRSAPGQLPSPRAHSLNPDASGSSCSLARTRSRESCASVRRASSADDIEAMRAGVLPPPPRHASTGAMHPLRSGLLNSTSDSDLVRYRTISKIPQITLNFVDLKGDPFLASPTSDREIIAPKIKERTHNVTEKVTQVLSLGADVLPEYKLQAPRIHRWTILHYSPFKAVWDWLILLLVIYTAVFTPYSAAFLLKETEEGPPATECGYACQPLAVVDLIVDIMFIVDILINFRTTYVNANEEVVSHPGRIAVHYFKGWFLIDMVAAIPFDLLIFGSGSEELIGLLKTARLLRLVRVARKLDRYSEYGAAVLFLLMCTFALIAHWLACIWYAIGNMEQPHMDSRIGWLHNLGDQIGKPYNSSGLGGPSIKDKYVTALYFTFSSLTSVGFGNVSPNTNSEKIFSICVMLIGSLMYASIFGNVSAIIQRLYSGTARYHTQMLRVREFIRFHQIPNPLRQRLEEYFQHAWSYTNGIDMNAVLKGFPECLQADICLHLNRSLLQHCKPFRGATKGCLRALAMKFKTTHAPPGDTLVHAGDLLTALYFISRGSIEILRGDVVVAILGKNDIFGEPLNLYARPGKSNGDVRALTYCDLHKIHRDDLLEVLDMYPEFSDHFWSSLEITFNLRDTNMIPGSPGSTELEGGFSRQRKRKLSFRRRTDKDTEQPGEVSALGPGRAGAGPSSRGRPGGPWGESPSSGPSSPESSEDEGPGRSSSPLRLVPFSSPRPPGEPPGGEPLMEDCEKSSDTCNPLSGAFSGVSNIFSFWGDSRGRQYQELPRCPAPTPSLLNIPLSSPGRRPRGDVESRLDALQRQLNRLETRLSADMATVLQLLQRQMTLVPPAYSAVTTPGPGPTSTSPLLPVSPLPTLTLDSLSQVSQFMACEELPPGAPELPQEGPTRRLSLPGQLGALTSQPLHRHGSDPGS

This test concerns the target human ether-à-go-go-related gene (hERG) potassium channel (human, UniProt Q12809). Nature of the test: primary screen, population patch clamp on CHO cells stably expressing hERG; higher = less effect of the substance.
Consider `Cc1ccc(-c2c(C#N)c(N)n(-c3ccccc3)c(=O)c2C#N)cc1`, for which the “hERG current change (%, negative = inhibition) at 10uM” value is reported as 20.3%.

Turning to `CN(C)CCNc1ncnc2c1sc1nc(N3CCCC3)c3c(c12)CC(C)(C)OC3`, the “hERG current change (%, negative = inhibition) at 10uM” value is listed as -20.4%.

For the compound `N#C/C(=C\c1c(N2CCN(c3ccccc3)CC2)nc2ccccn2c1=O)S(=O)(=O)c1ccccc1`, the “hERG current change (%, negative = inhibition) at 10uM” value was found to be 2.28%.

`O=C(CSc1nc2ccccc2s1)Nc1ncccn1`: the “hERG current change (%, negative = inhibition) at 10uM” value was 13.4%.

On to `CCN1CCN(CC(O)COCc2cc(OC)c(OC)c(OC)c2)CC1.Cl` (stereo not drawn), for which the “hERG current change (%, negative = inhibition) at 10uM” value was 22.2%.

Turning to `NC(=O)CC(NC(=O)c1cccc(Br)c1)c1ccc(NCC2CC2)c([N+](=O)[O-])c1` (stereo not drawn), the “hERG current change (%, negative = inhibition) at 10uM” value is listed as -65.4%.

On to `CSc1cccc(CN2CCC(Oc3cccc(C(=O)N4CCCC4)c3)CC2)c1`, for which the “hERG current change (%, negative = inhibition) at 10uM” value is on record as -44.4%.

For the compound `CC1CCC2C(=O)N(c3ccc(NC4CCN(Cc5ccccc5)CC4)c([N+](=O)[O-])c3)C(=O)C2C1` (stereo not drawn), the “hERG current change (%, negative = inhibition) at 10uM” value is listed as -41.2%.

With `O=C(COc1ccc(Cl)cc1Br)N1CCN(S(=O)(=O)c2ccccc2)CC1`, the “hERG current change (%, negative = inhibition) at 10uM” value is on record as -9.19%.

Take `C/C(=N/Nc1ccccc1[N+](=O)[O-])c1ccc([N+](=O)[O-])cc1`: the “hERG current change (%, negative = inhibition) at 10uM” value is given as 5.07%.

Turning to `CSc1ccccc1NC(=O)N1CCCC(C(=O)c2ccc3c(c2)OCO3)C1` (stereo not drawn), the “hERG current change (%, negative = inhibition) at 10uM” value is reported as -39.8%.

Take `CCC(=O)c1ccc(OCC(O)CN2CCCCC2)cc1.Cl` (stereo not drawn): the “hERG current change (%, negative = inhibition) at 10uM” value is -21.8%.

For `CCOc1ccccc1/C=N/NC(=O)Cc1csc(Nc2cccc(C(F)(F)F)c2)n1`, the “hERG current change (%, negative = inhibition) at 10uM” value is on record as 4.05%.

Turning to `O=C(CSc1nc(-c2cccs2)nc2ccccc12)NC1CCS(=O)(=O)C1` (stereo not drawn), the “hERG current change (%, negative = inhibition) at 10uM” value is recorded as 6.45%.

On to `CN(C)c1nc(OCC(=O)NC(C)(C)C)nc(N(C)C)n1`, for which the “hERG current change (%, negative = inhibition) at 10uM” value was 8.21%.

For `CCCn1nc(C(=O)NC2CC2)c2ccccc2c1=O`, the “hERG current change (%, negative = inhibition) at 10uM” value was found to be -19.8%.

As to `COc1ccccc1NC(=O)c1oc2ccc(C)cc2c1C`, the “hERG current change (%, negative = inhibition) at 10uM” value is 14.1%.

`CN1C(C(=O)NCc2ccc(OC(F)(F)F)cc2)CC2Cn3c(nc4cc5ccccc5cc43)C21` (stereo not drawn): the “hERG current change (%, negative = inhibition) at 10uM” value is recorded as -69.4%.

Take `O=C(c1cccc2ccccc12)N1CCN(c2ccccc2F)CC1`: the “hERG current change (%, negative = inhibition) at 10uM” value is reported as -9.72%.

Regarding `Cc1ccc(C(=O)Nc2nc3ccccc3c(=O)s2)cc1`, the “hERG current change (%, negative = inhibition) at 10uM” value worked out at 15.9%.

Consider `COc1ccc(NC(=O)CN2C3CCC2CC(O)(c2cccnc2)C3)cc1OC` (stereo not drawn), for which the “hERG current change (%, negative = inhibition) at 10uM” value is given as 0.385%.

On to `CC[C@@H]1[C@H]2CCCC(=O)N3CC[C@@H](C[C@@H]1Nc1ccccc1)[C@@H]23`, for which the “hERG current change (%, negative = inhibition) at 10uM” value came out at -3.88%.

Turning to `COc1ccc(C)cc1Nc1n[n+](-c2ccccc2)c(-c2ccc(SC)cc2)s1.[Cl-]`, the “hERG current change (%, negative = inhibition) at 10uM” value is listed as -1.4%.

`O=C1C(c2ccc(F)cc2)N(C2CCCCC2)C(=O)CN1C1CCCC1` (stereo not drawn): the “hERG current change (%, negative = inhibition) at 10uM” value was -34.1%.

For `Cc1cc(C)c(S(=O)(=O)NCc2cn3ccccc3n2)c(C)c1`, the “hERG current change (%, negative = inhibition) at 10uM” value is on record as 4.96%.

Consider `Cc1cccc(C(=O)NC2CC3CCCC(C2)N3S(=O)(=O)c2ccccc2)c1` (stereo not drawn), for which the “hERG current change (%, negative = inhibition) at 10uM” value was -77.2%.

As to `O=C(NCc1cccnc1)Nc1ccc(F)cc1F`, the “hERG current change (%, negative = inhibition) at 10uM” value is -4.58%.

Turning to `O=C(NCC1CCN(C(=O)c2cccc([N+](=O)[O-])c2)CC1)c1cccc([N+](=O)[O-])c1`, the “hERG current change (%, negative = inhibition) at 10uM” value was -53.5%.

For `N#Cc1ccc(NC(=O)CN2CCCC2)cc1Cl`, the “hERG current change (%, negative = inhibition) at 10uM” value is given as 0.986%.

As for `O=C(Nc1cccc([N+](=O)[O-])c1)c1ccccc1`, the “hERG current change (%, negative = inhibition) at 10uM” value is listed as 7.97%.

Consider `CCCCCc1nnc(NC(=O)c2cccc(S(=O)(=O)N3CCOCC3)c2)s1`, for which the “hERG current change (%, negative = inhibition) at 10uM” value is on record as -41.8%.

As for `CN(CCCOc1ccccc1F)Cc1ccccc1.O=C(O)C(=O)O`, the “hERG current change (%, negative = inhibition) at 10uM” value is on record as -57.3%.

In the case of `Cc1nc2ncnn2c(C)c1C/C=C/c1ccccc1`, the “hERG current change (%, negative = inhibition) at 10uM” value is on record as -15.3%.

For `CC1CC(c2ccccc2)n2nc(NC(=O)c3cccs3)nc2N1` (stereo not drawn), the “hERG current change (%, negative = inhibition) at 10uM” value was 16.6%.

For the compound `O=[N+]([O-])c1ccc(N2CCN(CCOCCO)CC2)c([N+](=O)[O-])c1`, the “hERG current change (%, negative = inhibition) at 10uM” value is -45.6%.

Regarding `CN(CCC#N)CC(=O)Nc1ccc(S(N)(=O)=O)cc1`, the “hERG current change (%, negative = inhibition) at 10uM” value is given as 13.3%.

For `Cc1ccccc1CN1CCCC(C(=O)Nc2ccccc2Oc2cccnc2)C1` (stereo not drawn), the “hERG current change (%, negative = inhibition) at 10uM” value is 0.0346%.

Regarding `Cc1ccc2nc(-c3cccnc3)cc(C(=O)N3CCN(c4ccc([N+](=O)[O-])cc4)CC3)c2c1`, the “hERG current change (%, negative = inhibition) at 10uM” value was -68.2%.

As for `O=C(COC(=O)CNC(=O)c1ccccc1Cl)Nc1ncc(C(F)(F)F)cc1Cl`, the “hERG current change (%, negative = inhibition) at 10uM” value is -1.76%.

`Cc1ccc(-c2nc(NCc3ccco3)c3ccccc3n2)cc1`: the “hERG current change (%, negative = inhibition) at 10uM” value is 4.65%.

On to `COc1ccc(NC(=S)N(CCC(C)C)C2CCN(C(C)C)CC2)cc1Cl`, for which the “hERG current change (%, negative = inhibition) at 10uM” value is -68.1%.

As for `COc1ccc(Cn2nnnc2C(c2cc3cc(C)cc(C)c3[nH]c2=O)N2CCOCC2)cc1` (stereo not drawn), the “hERG current change (%, negative = inhibition) at 10uM” value is -58.2%.

On to `O=C(c1ccco1)N(CCC(c1ccccc1)c1ccco1)Cc1ccccc1` (stereo not drawn), for which the “hERG current change (%, negative = inhibition) at 10uM” value was -14.8%.

Turning to `O=C(c1cc2ncccn2n1)N1CCc2c([nH]c3ccccc23)C1c1ccccc1F` (stereo not drawn), the “hERG current change (%, negative = inhibition) at 10uM” value was determined as -5.11%.

As for `CCOC(=O)N1CCN(C(=O)c2ccc(CNS(=O)(=O)c3ccc(OC)cc3)cc2)CC1`, the “hERG current change (%, negative = inhibition) at 10uM” value is reported as -4.84%.
